Screen size: about 16,000 compounds; about 2,600 (16%) were called active. About 20% were inconclusive and are not listed. Calls come from the whole dose curve; as a rule, active = well fitted curve in the direction sought with a large enough effect; inconclusive = small, poorly fitted or top-dose-only effect, or effect the other way; inactive = no such curve, though single readings can be large or run the other way. A selection follows. More than one record can exist for a structure, and the calls need not agree.
Each molecule was assayed against Cytochrome P450 2D6 (Homo sapiens) (UniProt P10635) (assay: Cytochrome panel assay with activity outcomes). Settings: recombinant CYP, pro-luciferin dealkylation, luminescence, p450-cyp2d6; series mostly up to 57.1 µM.
Sequence of Cytochrome P450 2D6 (Homo sapiens) (P10635 whole entry, looked up): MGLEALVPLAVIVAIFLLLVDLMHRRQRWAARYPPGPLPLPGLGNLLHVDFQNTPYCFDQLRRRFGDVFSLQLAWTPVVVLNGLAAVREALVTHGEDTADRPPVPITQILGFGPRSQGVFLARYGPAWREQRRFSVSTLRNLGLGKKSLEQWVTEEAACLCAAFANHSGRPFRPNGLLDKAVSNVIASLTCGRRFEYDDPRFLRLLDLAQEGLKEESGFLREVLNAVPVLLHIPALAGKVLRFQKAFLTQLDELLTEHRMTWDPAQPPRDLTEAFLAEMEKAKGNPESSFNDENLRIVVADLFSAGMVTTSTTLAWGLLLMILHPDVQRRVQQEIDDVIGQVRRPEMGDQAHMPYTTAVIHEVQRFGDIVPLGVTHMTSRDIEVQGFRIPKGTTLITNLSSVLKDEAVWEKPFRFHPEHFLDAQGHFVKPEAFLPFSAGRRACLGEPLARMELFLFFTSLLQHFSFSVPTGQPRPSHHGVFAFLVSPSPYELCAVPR
In the case of Cc1ccc(-n2nc3ccc(NC(=O)c4ccc5c(c4)OCO5)cc3n2)cc1, the AC50 is reported as “inactive”.
In the case of CCCN1C[C@H](CSC)C[C@H]2c3cccc4[nH]cc(c34)C[C@@H]21, the AC50 is reported as 0.1 µM (active).
NC1(C(=O)O)CC(C(=O)O)C1 (configuration not stated) was tested, and the AC50 was “inactive”.
With CCNc1ncc2ncc(=O)n(C3CC3)c2n1 the AC50 was “inactive”.
In the case of Cc1cccc(CS(=O)(=O)Cc2ccc(C(=O)NCc3ccco3)o2)c1, the AC50 is reported as “inactive”.
COc1cccc(Cn2c(=O)c(CCc3ccccc3)nc3cnc(N(C)C)nc32)c1 was tested, and the AC50 was “inactive”.
In the case of O=C(C[N+]1(c2ccccc2)CCOCC1)c1ccccc1, the activity, negative = inhibition is reported as -6.92% [at 11.4 µM] (inactive).
Cc1ccc(S(=O)(=O)N2CCC(C(=O)NCCCOC(C)C)CC2)cc1 was tested, and the AC50 was “inactive”.
For CC(C)N(CCNC(=O)C1CCN(S(=O)(=O)N2CCOCC2)CC1)Cc1ccccc1, the AC50 was “inactive”.
In the case of O=c1c(-c2cccs2)nc2cnc(Oc3ccccc3)nc2n1C1CC1, the AC50 is reported as “inactive”.
In the case of COc1ccc(C(=O)N2CCC3(CCCN(C)C3)CC2)cc1, the AC50 is reported as “inactive”.
In the case of CCNc1ncc2nc(-c3ccc(Cl)cc3)c(=O)n(Cc3ccc(F)cc3)c2n1, the AC50 is reported as “inactive”.
COc1ccccc1CN(Cc1cc2cc(C)cc(C)c2[nH]c1=O)Cc1nnnn1CC1CCCO1 (configuration not stated) was tested, and the AC50 was “inactive”.
CC(=O)c1c(N=CN(C)C)nc(C)nc1-c1ccccc1 was tested, and the AC50 was “inactive”.
In the case of Cc1cccc(C)c1NC(=O)COc1cccc(/C=N/NC(=O)C(=O)NCc2ccccc2)c1, the AC50 is reported as “inactive”.
In the case of CC(=O)Nc1cc(C(F)(F)F)ccc1Oc1cccc(Br)c1, the AC50 is reported as 10 µM (active).
CO[C@]1(NC(=O)[C@H](C(=O)O)c2ccc(O)cc2)C(=O)N2C(C(=O)O)=C(CSc3nnnn3C)CO[C@H]21 was tested, and the AC50 was “inactive”.
CC(C)NC[C@H](O)c1ccc2ccccc2c1 was tested, and the AC50 was 3.16 µM (active) and inactive.
For O=C(CN1CCN(c2ncccn2)CC1)NCCC1=CCCCC1, the AC50 was 2.82 µM (active).
With Nc1nc(Nc2ccccc2)nc2c1ncn2[C@@H]1O[C@@H](CO)[C@H](O)[C@@H]1O the AC50 was “inactive”.
With Cc1ccc(-c2cc(C(=O)NN=C3CCCC3)c3ccccc3n2)cc1 the AC50 was “inactive”.
With Cc1nc2c(C)cccn2c1/C(O)=C1\C(=O)C(=O)N(CCN2CCOCC2)C1c1cccs1 (configuration not stated) the AC50 was “inactive”.
CCC(=O)NC(=S)Nc1ccc(NC(=O)COc2ccc(Cl)cc2Cl)cc1 was tested, and the AC50 was “inactive”.
In the case of COCC(=O)N1CCC[C@@]2(CCN(Cc3ccccc3)C2)C1, the AC50 is reported as 6.31 µM (active).
With COc1ccc2c(Cl)cc(NC(=S)Nc3ccccc3)nc2c1 the activity, negative = inhibition was -18.8% [at 11.4 µM] (inactive).
For Cc1cnc(CNc2ncnc3ccc(-c4cccc(C#N)c4)cc23)cn1, the AC50 was “inactive”.
In the case of CCOC(=O)CN1C(=O)Nc2ccc(Br)cc2C1c1ccccc1 (configuration not stated), the AC50 is reported as “inactive”.
With Fc1cccc(CSc2ncnc3c2ncn3[C@H]2CCCS2)c1 the activity, negative = inhibition was 8.45% [at 11.4 µM] (inactive).
For COc1cc(/C=C\c2ccc(OC)cc2OC)cc(OC)c1, the AC50 was “inactive”.
With COc1ccc(NC(=O)CN2CCN(CC(=O)Nc3ccccc3Cl)CC2)cc1 the AC50 was “inactive”.
For Cc1ccc(/C(C#N)=C/c2cccc([N+](=O)[O-])c2)cc1, the activity, negative = inhibition was 8% [at 11.4 µM] (inactive).
Cn1c(-c2ccc3c(c2)OCO3)cc(=O)c2ccccc21 was tested, and the AC50 was 1.58 µM (active).
For CCN(CC)S(=O)(=O)c1ccc(C(=O)Nc2ncn(Cc3ccccc3)n2)cc1, the AC50 was “inactive”.
With COCCn1c(=O)c(-c2cccc(Cl)c2)nc2cncnc21 the AC50 was “inactive”.
In the case of Cc1ccccc1-c1nc(-c2ccc(NC(=O)c3cccs3)cc2)no1, the AC50 is reported as “inactive”.
In the case of Clc1ccccc1-c1nc(-n2ccnc2)c2ccccc2n1, the AC50 is reported as 12.6 µM (active).
In the case of CCOC(=O)c1[nH]c2cc3c(cc2c1NC(=O)CN1CCc2ccccc2C1)OCO3, the AC50 is reported as 3.55 µM (active).
C#CCCCO/N=C1/C[C@@H](O)[C@@H](O)[C@@H]2[C@@H]3C(=O)N([C@@H](C)c4ccccc4)C(=O)[C@H]3CC[C@@H]12 was tested, and the activity, negative = inhibition was -9.9% [at 11.4 µM] (inactive).
For COc1ccc(CNc2ncncc2-c2cccc(NS(C)(=O)=O)c2)c(OC)c1, the AC50 was 25.1 µM (active).
For O=c1nc(-c2ccccc2)n(-c2ccccc2)c2ncccc12, the AC50 was “inactive”.
In the case of COC(=O)CCC(=O)NNC(=O)CCCOc1ccc(Cl)cc1Cl, the AC50 is reported as “inactive”.
In the case of Cc1nc2ccccn2c1/C(O)=C1\C(=O)C(=O)N(CCCn2ccnc2)C1c1ccncc1 (configuration not stated), the AC50 is reported as “inactive”.
In the case of C[C@@H]1c2cccc(O)c2C(O)=C2C(=O)[C@@]3(O)C(O)=C(C(N)=O)C(=O)[C@@H](N(C)C)[C@@H]3[C@@H](O)[C@@H]21, the AC50 is reported as “inactive”.
With CNC(=S)N1CCN(c2ccccc2OC)CC1 the AC50 was “inactive”.
CC1=C(C(=O)NCCN2CCN(C)CC2)C2(CCC(C)CC2)OC1=O (configuration not stated) was tested, and the AC50 was “inactive”.
For Cc1cccc(CNc2cc(-c3ccoc3)ncn2)c1, the AC50 was 25.1 µM (active).
With O[C@H](CCCN1CCN(c2ncc(F)cn2)CC1)c1ccc(F)cc1 the AC50 was “inactive”.
In the case of CC(C)(C)c1ccc(C(=O)NC(Cc2ccccc2)C(=O)O)cc1 (configuration not stated), the AC50 is reported as “inactive”.
In the case of O=S(=O)(O)c1ccc2cc(N=Nc3cc(S(=O)(=O)O)c4cccnc4c3O)ccc2c1, the activity, negative = inhibition is reported as -2.47% [at 11.4 µM] (inactive).
CC(C)Cn1c(-c2nn(C)cc2Cl)n[nH]c1=S was tested, and the AC50 was “inactive”.
In the case of Cc1cc(C)cc(N2C(=O)CC(Sc3nnnn3-c3ccccc3)C2=O)c1 (configuration not stated), the AC50 is reported as “inactive”.
CCc1nnc(NC(=O)c2c(C)nn(-c3ccccc3)c2Cl)s1 was tested, and the AC50 was “inactive”.
With CN(C)N1C(N)=C(C#N)C(c2cccnc2)C2=C1CC(C)(C)CC2=O (configuration not stated) the AC50 was “inactive”.
With c1ccc(CN2CC[C@@H](CNc3ncnc4ccccc34)C2)cc1 the AC50 was 0.794 µM (active).
For Cn1cccc1C(=O)N1CCC2(CCN(Cc3nccs3)CC2)CC1, the AC50 was “inactive”.
With Cc1ccc(-n2c(SCC(=O)N3CCOCC3)nnc2-c2cccnc2)cc1 the AC50 was “inactive”.
NC[C@@H]1O[C@H](C23CC4CC(CC(C4)C2)C3)Cc2c1ccc(O)c2O was tested, and the AC50 was “inactive”.
In the case of COC(=O)CSc1ccc2nnc(-c3ccc(F)cc3)n2n1, the AC50 is reported as “inactive”.
With Cc1ccc(C(=O)N2C3C=CC(C3)C2(C(F)(F)F)C(F)(F)F)cc1 (configuration not stated) the AC50 was “inactive”.
In the case of CSc1nsc(SC)c1C(=O)Nc1ccc(C)cc1, the AC50 is reported as 10 µM (active).
CCS(=O)(=O)c1ccc(O)c(NC(=O)Nc2ccccc2)c1 was tested, and the AC50 was 4.47 µM (active).
For O=C(NC(=S)Nc1cccc(Cl)c1N1CCCCC1)c1cccs1, the AC50 was “inactive”.
For COCCn1c(=O)[nH]c2cc(C(=O)N3CCN(c4ccccc4OC)CC3)ccc2c1=O, the AC50 was “inactive”.
With COc1ccc(C(=O)Nc2cccc(OC(=O)c3ccc(C)c(C)c3)c2)cc1 the AC50 was “inactive”.
For COc1ccccc1-c1nc(N(C)Cc2ccco2)c2ccccc2n1, the AC50 was 1 µM (active).
For O=C(NNC(=O)C1CCCCC1)c1cnccn1, the AC50 was “inactive”.
COc1ccc(-n2c(N)c(C(=O)NCc3ccco3)sc2=S)cc1 was tested, and the AC50 was “inactive”.
For O=C(/C(=C/c1ccc(Cl)cc1)c1nc2ccccc2[nH]1)c1ccccc1, the AC50 was “inactive”.
For COc1ccc2[nH]c(=O)c(NC(N)=S)nc2c1, the AC50 was “inactive”.
With CC(C)CO/N=C1/C[C@@H](O)[C@@H](O)[C@@H]2[C@@H]3C(=O)N([C@@H](C)c4ccccc4)C(=O)[C@H]3CC[C@H]12 the activity, negative = inhibition was -7.99% [at 11.4 µM] (inactive).
For CCOc1ccc(NC(=O)CCNS(=O)(=O)c2ccc3c(c2)c(=O)n(C)c(=O)n3C)cc1, the AC50 was “inactive”.
With c1ccc2cc(Sc3ncnc4c3oc3ccccc34)ccc2c1 the AC50 was “inactive”.
Cn1cccc1C(=O)N1CCC2(CC1)CCN(c1ncccn1)CC2 was tested, and the AC50 was “inactive”.
For Cc1ccc(-c2nnc(-c3ccc(NC(=O)c4cccs4)cc3)o2)cc1, the AC50 was “inactive”.
In the case of CCn1c(SCC(=O)Nc2sc3c(c2C#N)CCC(C(C)(C)C)C3)nnc1-c1ccco1 (configuration not stated), the AC50 is reported as “inactive”.
COc1cc(N=c2ssnc2Cl)cc(OC)c1OC was tested, and the AC50 was 3.16 µM (active).
With COc1cccc(Cn2c(=O)c(-c3cccc(C#N)c3)nc3cnc(N4CCN(C)CC4)nc32)c1 the AC50 was “inactive”.
CC(C)(C)NC[C@H](O)COc1cccc2c1CCC(=O)N2 was tested, and the AC50 was “inactive”.
O=C(c1cccs1)N1CCN(C(=O)C(c2ccccc2)c2ccccc2)CC1 was tested, and the AC50 was 10 µM (active).
With O=C(COC(=O)c1cccnc1)c1ccc(Cl)c(Cl)c1 the AC50 was 2.51 µM (active).
With N#Cc1sc2nc(-c3cccs3)cc(-c3ccc(Cl)cc3)c2c1N the AC50 was “inactive”.
Cc1ccc(-n2c(C)cc(C(=O)CSc3n[nH]c(N)n3)c2C)cc1 was tested, and the AC50 was “inactive”.
For Cc1cc(C)cc(C(=O)N(NC(=O)Nc2ccc(Cl)cc2)C(C)(C)C)c1, the AC50 was “inactive”.
For Cc1ccc(S(=O)(=O)Nc2ccc(=O)n(Cc3ccc(Cl)c(Cl)c3)c2)cc1, the AC50 was 3.98 µM (active).
In the case of O=C(c1cc(C(F)(F)F)cc(C(F)(F)F)c1)N1CCC2(CCCN(Cc3nccs3)C2)CC1, the AC50 is reported as “inactive”.
For Nc1nc2c(ncn2COCCO)c(=O)[nH]1, the AC50 was “inactive”.
CCN(CC)c1ccc(C(=O)OCc2cc(=O)oc3cc(O)ccc23)cc1 was tested, and the AC50 was “inactive”.
COc1ccc(-c2cn3c(C)c(C(=O)NCCN4CCOCC4)sc3n2)cc1 was tested, and the AC50 was “inactive”.
For CN1CCN(c2ncc3ncc(=O)n(Cc4ccc(F)cc4)c3n2)CC1, the AC50 was “inactive”.
In the case of COC(=O)c1[nH]c2ccc(Br)cc2c1NC(=O)CN1CCCc2ccccc21, the AC50 is reported as “inactive”.
CC(C)NC(=O)N1CCC2(CC1)CCN(S(C)(=O)=O)CC2 was tested, and the AC50 was 15.8 µM (active).
In the case of CN(C)c1ncc2nc(-c3ccc(F)cc3)c(=O)n(CCc3ccccc3)c2n1, the AC50 is reported as “inactive”.
For CCn1c(=O)c2c(O)cc(=O)oc2c2ccccc21, the AC50 was “inactive”.
CN(C)[C@@H]1C(=O)C(C(N)=O)=C(O)[C@]2(O)C(=O)C3=C(O)c4c(O)ccc(Cl)c4[C@H](O)[C@H]3C[C@@H]12 was tested, and the AC50 was “inactive”.
For CN(C)CCCN1c2ccccc2Sc2ccc3ccccc3c21, the AC50 was 1.26 µM (active).
In the case of O=C(O)C(=O)/C=C(\O)c1ccc(Br)cc1, the activity, negative = inhibition is reported as -0.0145% [at 11.4 µM] (inactive).
CCCN1C(=O)C2(/C(=C(\O)c3ccc4c(c3)OCCO4)C(=O)C(=O)N2CCCOC)c2ccccc21 (configuration not stated) was tested, and the AC50 was “inactive”.
With O=C(NCCCN1CCCC1=O)c1ccc(CNS(=O)(=O)c2ccc(F)cc2)cc1 the AC50 was “inactive”.
For O=C(O)CC12C[C@H]3C[C@@H](CC(O)(C3)C1)C2, the activity, negative = inhibition was 1.29% [at 11.4 µM] (inactive).
With COCCn1c(=O)c(-c2ccccc2)nc2cnc(Nc3ccccc3)nc21 the AC50 was “inactive”.
With O=C(Oc1ccc(OC(=O)c2ccco2)c(S(=O)(=O)c2ccc(Br)cc2)c1)c1ccco1 the AC50 was “inactive”.
In the case of CCOC(=O)C1CCCN(c2ncnc3c2cnn3-c2cccc(C)c2)C1 (configuration not stated), the AC50 is reported as “inactive”.

From PubChem BioAssay AID1851 (National Center for Advancing Translational Sciences (NCATS), 2009)
% is set by controls: 0 for no effect and ±100 for the full control effect.
